In PubChem BioAssay (Tox21):
Records with an inconclusive call do not appear. Entries that show only a call come without a potency. Calls of active or inactive are those of the source. Calls come from the whole dose curve; as a rule, active = well fitted cell-killing curve with a large enough effect in the repeat runs; inconclusive = weak or mixed curves, or effect the other way; inactive = flat fitted curve, though single readings scatter.

Tests used:
[1] = cAMP Responsive Elements (CRE) small molecule antagonists, cell-based qHTS assay: qHTS cell viability counter screen (AID 2060913); conditions: CRE-bla HEK293T viability, CellTiter-Glo luminescence, 5 h; series mostly up to 92.4 µM; note: nearly all actives have a fitted effect of over 40% in size
Procedure, shortened: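 Cytotoxicity read in the same wells as the CRE-bla HEK293T antagonist assay: after 3 h compound with 0.25 uM NKH477 final and 2 h beta-lactamase substrate, CellTiter-Glo luminescence measured.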

[2] = cAMP Responsive Elements (CRE) small molecule agonists, cell-based qHTS assay: qHTS cell viability counter screen (AID 2060914); conditions: CRE-bla HEK293T viability, CellTiter-Glo luminescence, 5 h; series mostly up to 92.4 µM; note: nearly all actives have a fitted effect of over 50% in size
Procedure, shortened: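 In the same wells as the reporter read, viability of CRE-bla HEK 293T cells was quantified by CellTiter-Glo luminescence after a 3 h compound exposure.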

| SMILES | Potency [1] | Potency [2] |
| --- | --- | --- |
| NC(=O)C(c1ccccc1)(c1ccccc1)[C@@H]1CCN(CCc2ccc3c(c2)CCO3)C1 | inactive | inactive |
| CCCCCCCOC(=O)c1ccccc1C(=O)OCCCCCCC | inactive | inactive |
| CN(C)CCOC(c1ccc(Cl)cc1)c1ccccn1 (configuration not stated) | inactive | inactive |
| CC(C)CC(C)O (configuration not stated) | inactive | inactive |
| CCCCCCc1ccc(O)cc1O | inactive | inactive |
| CC(C)(C)C1CCC(O)CC1 (configuration not stated) | inactive | inactive |
| CCC(C)(CN(C)C)OC(=O)c1ccccc1 (configuration not stated) | inactive | inactive |
| COc1ccc(C)cc1[N+](=O)[O-] | inactive | inactive |
| Nc1nc(N)nc(-c2cc(Cl)ccc2Cl)n1 | inactive | inactive |
| CCC(CO)(CO)[N+](=O)[O-] | inactive | inactive |
| CC(C)Nc1cccnc1N1CCN(C(=O)c2cc3cc(NS(C)(=O)=O)ccc3[nH]2)CC1 | inactive | inactive |
